# The supplement of paper PMC12669032
# Unmarked numbers belong to inactive results.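 Rule for the calls: active = AUC reduced over 20% with Padj below 0.05 in at least 2 of 3 replicates; inactive = otherwise.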
# Key:
# Assay in all cases: growth AUC relative to DMSO control (median of replicates) (fraction); higher = more growth (less inhibition), active = hit call of the paper
# Details in all cases: 20 µM; 24 h
# [1] = test system: Akkermansia muciniphila
# In short: (§1)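 Three biological replicates, each grown on a separate day, were combined as a median for every value. In each, a gut bacterial monoculture in mGAM started at OD600 0.05 and grew anaerobically at 37 °C with 20 µM compound (1% DMSO), with OD600 read hourly over 24 h. Area under the growth curve was normalised against the plate median of solvent-only wells, or against row and column medians on the industrial chemical plate, after the minimum OD was set to 0.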
# [2] = test system: Bacteroides caccae
# In short: as §1
# [3] = test system: Bacteroides clarus
# In short: as §1
# [4] = test system: Bacteroides dorei
# In short: as §1
# [5] = test system: Bacteroides stercoris
# In short: as §1
# [6] = test system: Bacteroides thetaiotaomicron
# In short: as §1
# [7] = test system: Bacteroides uniformis
# In short: as §1
# [8] = test system: Bifidobacterium longum subsp. longum
# In short: as §1
# [9] = test system: Clostridium difficile
# In short: as §1
# [10] = test system: Collinsella aerofaciens
# In short: as §1
SMILES,growth AUC [1],growth AUC [2],growth AUC [3],growth AUC [4],growth AUC [5],growth AUC [6],growth AUC [7],growth AUC [8],growth AUC [9],growth AUC [10]
CCCCCCCC/C=C\CCCCCCCCCCCCC,0.969,0.961,0.982,1.05,0.986,0.995,0.997,0.964,1.05,1.02
CCCCCCCC(=O)Oc1c(Br)cc(C#N)cc1Br,1.06,0.934,0.959,1.04,0.842,1.04,0.983,1.06,1.02,0.971
COc1ccc(Oc2ccc(NC(=O)N(C)C)cc2)cc1,0.887,1,0.958,0.98,0.951,0.982,0.948,0.957,0.99,1
COc1cc(OC)nc(Sc2cccc3c2C(=O)OC3C)n1 (stereo not given),0.871,1.01,0.989,1.04,1.06,0.974,0.97,0.974,0.998,1.03
CC(C)N(C(=O)C(=O)O)c1ccccc1,1.01,1.01,1.05,1.03,1.13,1.01,1.01,1.08,1.02,0.981
Cc1nn(C)c(Oc2ccccc2)c1/C=N/OCc1ccc(C(=O)OC(C)(C)C)cc1,1.04,1.01,1.03,0.974,0.961,0.982,0.969,0.944,1.02,0.963
CCOC(=O)C1=NN(c2ccc(Cl)cc2Cl)C(C)(C(=O)OCC)C1 (stereo not given),0.965,0.979,0.932,1.02,0.933,0.92,0.95,0.931,1.03,1.01
O=C(O)C1(C(=O)Nc2ccc(Cl)cc2Cl)CC1,1.06,1.06,0.956,1.05,1.1,1.03,1.04,0.998,1.01,1.01
O=C(O)Cc1c(Cl)ccc(Cl)c1Cl,0.95,1,0.99,1.02,0.951,1,0.993,1.04,1,1
CO/N=C(/C(=O)O)c1ccccc1CO/N=C(\C)c1cccc(C(F)(F)F)c1,1,0.913,0.954,0.981,1.15,0.795,0.889,0.927,0.974,0.936
COCC(=O)N(c1c(C)cccc1C(=O)O)C(C)C(=O)O (stereo not given),0.834,1.02,0.979,1.01,0.917,0.967,0.974,0.907,1.04,1
O=C1NC(=O)c2ccccc21,1.09,0.873,1.02,1,1.31,1,1.01,1.04,1.01,0.982
O=S(=O)(Cc1ccc(Cl)cc1)c1ccc(Cl)cc1,0.848,1,0.981,1.02,1.12,0.963,0.997,1.03,1.01,1.01
COCCN(C(=O)CO)c1c(C)cccc1C(=O)O,1.23,0.963,1,0.964,1.03,1.01,0.961,1.06,0.94,0.936
CCc1cccc(C)c1N(C(=O)C(=O)O)[C@@H](C)C(=O)O,1.17,0.993,1.02,0.963,1.06,0.999,0.999,0.908,0.903,0.986
COc1nc(NC(=O)NS(=O)(=O)c2ccccc2C(F)(F)F)nc(C(F)(F)F)n1,1.06,1.03,0.979,0.971,1,0.974,1,1.01,0.987,1.01
CC(C)(c1cc(Br)c(O)c(Br)c1)c1cc(Br)c(O)c(Br)c1,0.904,0.0238 (active),0.0496 (active),0.675 (active),0.0125 (active),0.662 (active),0.297 (active),0.252 (active),0.0683 (active),0.0491 (active)
CN(C)C(=O)Nc1ccc(Cl)c(Cl)c1,0.951,0.995,0.975,0.981,1.08,0.99,0.954,1.09,0.965,0.992
O=[N+](Nc1ccccc1)c1ccccc1,0.945,0.972,0.966,0.997,1.08,0.991,0.988,0.934,1,0.965
CP(=O)(O)CCC(=O)O,0.928,0.975,0.956,1.01,1.01,1.03,0.967,1.03,1.04,1
CC(C)N(C(=O)CS(=O)CC(=O)O)c1ccc(F)cc1 (stereo not given),0.994,0.965,0.94,0.969,0.988,0.987,0.958,1.03,1.01,1
CCCOc1nc2ccc(I)cc2c(=O)n1CCC,0.956,0.995,0.896,1.01,0.905,0.936,0.95,0.937,0.964,0.952
CCCCCC(C)OC(=O)COc1ccc(Cl)c2cccnc12 (stereo not given),1.01,0.887,0.956,0.945,1.03,0.889,0.915,0.953,0.934,0.853
CCNc1nc(NCC)nc(OC)n1,0.914,1.02,1.02,1,1.01,0.967,0.992,0.957,1,0.992
CCNc1nc(NC(C)(C)C)[nH]c(=O)n1,1,0.937,0.98,1.01,1.17,0.969,0.983,1.03,0.951,0.95
FC(F)(F)C(=NOCC1OCCO1)c1ccc(Cl)cc1,1.16,0.948,1.05,0.969,1.34,0.991,0.941,0.988,0.904,0.976
COCCCNc1nc(NC(C)C)nc(SC)n1,0.847,0.981,0.976,0.989,0.977,0.957,0.982,0.985,0.963,0.993
CNC(=O)/C(=N/OC)c1ccccc1CO/N=C(C)/C(=N/OC)C(/C)=N/OC,0.957,0.983,0.98,1,0.991,0.976,0.976,0.989,0.979,1.03
O=C(Nc1ccc(F)cc1)c1cccc(Oc2cccc(C(F)(F)F)c2)n1,0.978,0.964,0.886,0.895,0.82,1,1.02,1.04,0.934,0.865
